Results filed as inconclusive are left out. Calls of active or inactive are those of the source. Unless noted, calls come from the whole dose curve; as a rule, active = well fitted curve in the direction sought with a large enough effect in the repeat runs; inconclusive = weak or mixed curves; inactive = no such curve, though single readings can be large; an effect the other way counts as inactive or inconclusive.
What was measured:
[1] = molecular target: Nuclear receptor subfamily 1 group I member 3 (Homo sapiens) (UniProt Q14994); assay: qHTS assay to identify small molecule antagonists of the constitutive androstane receptor (CAR) signaling pathway (AID 1224838);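 note: HepG2 cells stably expressing hCAR with CYP2B6 luciferase reporter stimulated by CITCO; nearly all actives have a fitted effect of over 40% in size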; note: potency is the fitted concentration of half-maximal effect
Nuclear receptor subfamily 1 group I member 3 (Homo sapiens), sequence (Q14994 whole entry, looked up): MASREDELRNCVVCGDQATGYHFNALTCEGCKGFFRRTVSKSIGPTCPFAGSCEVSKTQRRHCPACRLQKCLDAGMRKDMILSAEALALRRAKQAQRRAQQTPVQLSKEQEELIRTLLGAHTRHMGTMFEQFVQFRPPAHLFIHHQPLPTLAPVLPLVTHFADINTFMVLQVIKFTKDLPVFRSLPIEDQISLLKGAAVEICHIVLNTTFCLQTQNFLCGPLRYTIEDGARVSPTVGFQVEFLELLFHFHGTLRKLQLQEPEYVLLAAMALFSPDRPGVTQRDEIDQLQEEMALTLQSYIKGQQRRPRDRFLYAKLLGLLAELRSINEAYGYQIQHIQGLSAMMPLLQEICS
Method in brief: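 Antagonism measured as luciferase signal (ONE-Glo, 30 min, room temperature) in CAR-stimulated cells: HepG2-CYP2B6-hCAR double-stable line exposed 24 hr at 37 C to compound in a 15-point series plus 50 nM CITCO.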

[2] = molecular target: Nuclear receptor subfamily 1 group I member 3 (Homo sapiens) (UniProt Q14994); assay: qHTS assay to identify small molecule agonists of the constitutive androstane receptor (CAR) signaling pathway (AID 1224839); note: nearly all actives have a fitted effect of over 15% in size; note: potency is the fitted concentration of half-maximal effect;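 for activation: HepG2 cells stably carrying human CAR and a CYP2B6 luciferase reporter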
Method in brief: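 Luminescence read-out (ONE-Glo, 30 min, room temperature) from double-stable HepG2-CYP2B6-hCAR cells exposed 24 h to 15-point compound series in presence of 0.75 uM PK11195 final.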

[3] = qHTS assay to identify small molecule antagonists of the estrogen related receptor signaling pathway with the pleiotropic PPARgamma coactivator (PGC) from Tox21 10K library - cell viability counter screen (AID 1224840; active = well fitted cell-killing curve with a large enough effect in the repeat runs, not every such curve was filed as active; note: nearly all actives have a fitted effect of over 40% in size; note: potency is the fitted concentration of half-maximal effect)
Method in brief: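 Counter-screen for cytotoxicity: after 17.5 h compound exposure at 37 C, CellTiter-Fluor reagent added to PGC/ERR cells for 30 min and fluorescence read. Cells were seeded at 2,000 per well 6 h before dosing.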

[4] = qHTS assay to identify small molecule antagonists of the estrogen related receptor signaling pathway with the pleiotropic PPARgamma coactivator (PGC) from Tox21 10K library (AID 1224841; call rule not given here; note: actives are mostly falling curves and most rising ones were filed inactive; nearly all actives have a fitted effect of over 50% in size)
Method in brief: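 Luminescence (One-Glo, 30 min at room temperature) after 18 h compound treatment at 37 C of PGC/ERR reporter cells plated at 2,000 cells/well and settled 6 h beforehand.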

[5] = qHTS assay to identify small molecule agonists of the estrogen related receptor signaling pathway with the pleiotropic PPARgamma coactivator (PGC) from Tox21 10K library (AID 1224842); note: nearly all actives have a fitted effect of over 15% in size
Method in brief: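 PGC/ERR reporter cells (NTP line) were seeded 2,000 per well, rested 6 h at 37 C/5% CO2, then pin-dosed with compounds in DMSO for 18 h at 37 C; luciferase read by One-Glo luminescence after 30 min at room temperature.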

[6] = molecular target: Thyrotropin receptor (Homo sapiens) (UniProt P16473); assay: qHTS assay to identify small molecule agonists of the thyroid stimulating hormone receptor (TSHR) signaling pathway (AID 1224843; calls by dose curve; note: nearly all actives have a fitted effect of over 45% in size)
Thyrotropin receptor (Homo sapiens), sequence (P16473 whole entry, looked up): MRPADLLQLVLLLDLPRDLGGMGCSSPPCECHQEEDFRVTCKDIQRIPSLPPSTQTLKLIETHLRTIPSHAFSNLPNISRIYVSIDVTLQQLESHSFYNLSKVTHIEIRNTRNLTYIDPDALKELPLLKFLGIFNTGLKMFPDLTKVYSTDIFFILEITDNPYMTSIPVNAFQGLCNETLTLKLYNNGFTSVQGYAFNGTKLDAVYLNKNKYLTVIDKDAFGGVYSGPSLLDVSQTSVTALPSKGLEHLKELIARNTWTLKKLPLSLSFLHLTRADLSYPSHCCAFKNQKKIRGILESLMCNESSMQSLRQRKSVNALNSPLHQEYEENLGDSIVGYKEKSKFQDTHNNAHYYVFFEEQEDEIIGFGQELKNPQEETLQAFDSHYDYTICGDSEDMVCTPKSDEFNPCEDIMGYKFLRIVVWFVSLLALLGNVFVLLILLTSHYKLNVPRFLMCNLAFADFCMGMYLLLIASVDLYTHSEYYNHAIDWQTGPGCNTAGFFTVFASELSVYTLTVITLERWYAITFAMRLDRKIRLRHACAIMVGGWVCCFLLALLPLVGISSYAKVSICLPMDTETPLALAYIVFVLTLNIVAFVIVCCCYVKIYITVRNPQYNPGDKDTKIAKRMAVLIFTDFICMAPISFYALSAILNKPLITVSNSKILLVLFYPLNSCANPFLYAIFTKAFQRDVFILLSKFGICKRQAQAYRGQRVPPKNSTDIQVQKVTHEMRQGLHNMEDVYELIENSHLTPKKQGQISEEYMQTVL
Method in brief: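 Using 15 concentrations per compound in triplicate, cAMP production was monitored in TSHR-HEK293 cells after 30 min compound incubation at RT; HTRF reagents followed, with fluorescence intensity recorded after 1 h.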

[7] = qHTS assay to identify small molecule agonists of the hypoxia (HIF-1) signaling pathway - cell viability counter screen (AID 1224844; calls by dose curve; note: nearly all actives have a fitted effect of over 50% in size; note: potency is the fitted concentration of half-maximal effect)
Method in brief: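 Cytotoxicity measured by CellTiter-Glo ATP luminescence in the wells also read for beta-lactamase signal. Cells were HRE-bla ME-180 (2,000/well, 0.5% dialyzed FBS), exposed to compounds for 17 h at 37C.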

[8] = qHTS assay to identify small molecule agonists of the hypoxia (HIF-1) signaling pathway (AID 1224846; active = well fitted activation curve with a large enough effect in the signal ratio in the repeat runs, not every such curve was filed as active; the % refers to the signal ratio)
Method in brief: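 Compounds added to ME-180 cells carrying hypoxia-response-element beta-lactamase reporter (0.5% dialyzed FBS, 5 h preplating), 17 h at 37C; agonist activity detected by CCF4-AM B/G FRET read-out.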

[9] = qHTS assay to identify small molecule agonists of H2AX - cell viability counter screen (AID 1224847; calls by dose curve; note: nearly all actives have a fitted effect of over 30% in size; note: potency is the fitted concentration of half-maximal effect; for activity change, negative = cytotoxicity: top concentration of the series differs between compounds)
Method in brief: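 CHO-K1 wt, 1000 cells/well, o/n 37C; cpds 15 conc, 3 h 37C, 0.76% DMSO; CellTiter-Glo, 30 min RT, luminescence.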

[10] = qHTS assay to identify small molecule antagonists of the estrogen related receptor (ERR) signaling pathway from Tox21 library (AID 1224848); note: nearly all actives have a fitted effect of over 50% in size; note: potency is the fitted concentration of half-maximal effect
Method in brief: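 Tox21 10K compounds in DMSO tested for ERR pathway antagonism in NTP's ERR cell line; 18 h, 37 C exposure; ONE-Glo luminescence.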

[11] = qHTS assay to identify small molecule agonists of the estrogen related receptor (ERR) signaling pathway from Tox21 library (AID 1224849; calls by dose curve; note: nearly all actives have a fitted effect of over 15% in size); details: ERR reporter cell line, ONE-Glo luciferase, 18 h; at 92.4 µM (top of the series) unless noted
Method in brief: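 Luminescent agonist read-out (One-Glo, 30-minute room-temperature incubation) following 18-hour compound treatment at 37 C of the ERR cell line, which had been plated 6 hours before dosing.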

[12] = qHTS RealTime-Glo MT Cell Viability Assay in HepG2 cells - 24 hour (AID 1224867); note: nearly all actives have a fitted effect of over 50% in size; note: potency is the fitted concentration of half-maximal effect
Method in brief: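 HepG2 cells (600/well) were dispensed with RealTime-Glo reagents, incubated 5 h at 37 °C, then treated with compounds in DMSO for up to 40 h. Nonlytic NanoLuc luminescence reflecting viable cells was read at each stated time point.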

[13] = qHTS RealTime-Glo MT Cell Viability Assay in HEK293 cells - 32 hour (AID 1224868); note: nearly all actives have a fitted effect of over 50% in size; note: potency is the fitted concentration of half-maximal effect; for activity change, negative = cytotoxic: top concentration of the series differs between compounds
Method in brief: (§1)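 HEK293 cells seeded with NanoLuc/prosubstrate reagent, rested 5 h at 37 C, then dosed and kept at 37 C up to 40 h. Nonlytic real-time luminescence from viable cells read at 0, 8, 16, 24, 32 and 40 h.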

[14] = A CellTox Green Cytotoxicity Assay to monitor cytotoxicity in HEK293 cells - 0 hour (AID 1224869); note: nearly all actives have a fitted effect of over 50% in size
Method in brief: (§2)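 Fluorescence from a DNA-binding dye excluded by viable cells was measured repeatedly in the same HEK293 wells (600 cells/well) during continuous compound exposure at 37 C. Each assay gives one read point: 0, 8, 16, 24, 32 or 40 h.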

[15] = qHTS RealTime-Glo MT Cell Viability Assay in HepG2 cells - 40 hour (AID 1224870); note: nearly all actives have a fitted effect of over 50% in size; note: potency is the fitted concentration of half-maximal effect
Method in brief: (§3)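 HepG2 cells mixed with RealTime-Glo MT reagents (NanoLuc plus cell-permeant prosubstrate) were seeded at 600 cells/well, incubated 5 h at 37 C/5% CO2, then pinned with compounds in DMSO; nonlytic luminescence tracked viability during 40 h treatment.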

[16] = A CellTox Green Cytotoxicity Assay to monitor cytotoxicity in HEK293 cells - 40 hour (AID 1224871); note: nearly all actives have a fitted effect of over 45% in size; note: potency is the fitted concentration of half-maximal effect
Method in brief: as §2

[17] = qHTS RealTime-Glo MT Cell Viability Assay in HEK293 cells - 16 hour (AID 1224872); note: nearly all actives have a fitted effect of over 50% in size; note: potency is the fitted concentration of half-maximal effect; for activity change, negative = cytotoxicity: top concentration of the series differs between compounds
Method in brief: as §1

[18] = qHTS RealTime-Glo MT Cell Viability Assay in HepG2 cells - 8 hour (AID 1224873); note: nearly all actives have a fitted effect of over 55% in size; note: potency is the fitted concentration of half-maximal effect
Method in brief: as §3

[19] = qHTS RealTime-Glo MT Cell Viability Assay in HEK293 cells - 40 hour (AID 1224874); details: RealTime-Glo luminescence; max response: hits give low values; note: nearly all actives have a fitted effect of over 50% in size; note: potency is the fitted concentration of half-maximal effect
Method in brief: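 Luminescence, which tracks viable cell number through reduction of the prosubstrate to a NanoLuc substrate, was read over continuous 37 C culture. Cells (600/well) were premixed with reagent and rested 5 h before 23 nL of compound in DMSO was pinned.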

[20] = qHTS assay to identify small molecule agonists of H2AX (AID 1224845; active = well fitted activation curve with a large enough effect in the signal ratio in the repeat runs, not every such curve was filed as active; the % refers to the signal ratio)
Method in brief: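 Wild-type CHO-K1 cells plated overnight, then exposed 3 hr at 37C to compounds at 15 concentrations (0.76% DMSO). Lysed, then HTRF anti-pH2AX(S139)-cryptate/anti-H2AX-d2 detection after 24 hr at room temperature; emissions 665 and 620 nm.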
% is set by controls: 0 for no effect and ±100 for the full control effect.

CC(C)C(=O)C(C)C
inactive: Potency [1] | Potency [2] | Potency [3] | Potency [4] | Potency [5] | Potency [6] | Potency [7] | Potency [8] | Potency [9] | Potency [10] | activity change, positive = activation [11] 1.37% | Potency [12] | Potency [13] | Potency [14] | Potency [15] | Potency [16] | Potency [17] | Potency [18] | max response [19] 8.37%

CCCCCc1ccc(O)cc1
active: Potency [2] 54.5 µM | Potency [9] 89.8 µM | Potency [16] 34.7 µM
inactive: Potency [1] | Potency [3] | Potency [4] | Potency [5] | Potency [6] | Potency [10] | activity change, positive = activation [11] 1.58% | Potency [12] | Potency [14] | Potency [15]

SC1CCCCC1
inactive: Potency [1] | Potency [2] | Potency [3] | Potency [4] | Potency [5] | Potency [6] | Potency [20] | Potency [8] | Potency [9] | Potency [10] | activity change, positive = activation [11] 7.84% | Potency [12] | Potency [13] | Potency [14] | Potency [15] | Potency [16] | Potency [17] | Potency [18]

CN(C[C@@H](CC[N+]12CCC(C3CCCCC3)(CC1)CC2)c1ccc(Cl)c(Cl)c1)C(=O)c1cc(C(F)(F)F)cc(C(F)(F)F)c1
active: Potency [1] 54.5 µM | Potency [3] 30.6 µM | Potency [7] 19.5 µM | Potency [9] 50.5 µM | Potency [10] 27.3 µM | Potency [12] 21.9 µM | Potency [13] 2.19 µM | Potency [15] 21.9 µM | Potency [16] 27.5 µM | Potency [17] 3.09 µM | Potency [18] 24.5 µM | Potency [19] 2.19 µM
inactive: Potency [2] | Potency [4] | activity change, positive = activation [11] -78.4% | Potency [14]

CCCCCCCCCCCCS(=O)(=O)Cl
inactive: activity, negative = inhibition [1] -3.15% [at 19 µM] | activation [2] -0.0973% [at 19 µM] | viability change, negative = cytotoxic [3] 3.05% [at 19 µM] | activation [6] -1.12% [at 19 µM] | activity change, negative = cytotoxicity [7] -3.11% [at 15.8 µM] | activation (H2AX phosphorylation) [20] 0.0057% [at 31.6 µM] | activation [8] 1.7% [at 15.8 µM] | activity change, negative = cytotoxicity [9] 2.47% [at 31.6 µM] | activity change, negative = cytotoxicity [12] 3.24% [at 15.8 µM] | activity change, negative = cytotoxic [13] 18.8% [at 15.8 µM] | cytotoxicity [14] 0.643% [at 15.8 µM] | activity change, negative = cytotoxic [15] 12.8% [at 15.8 µM] | cytotoxicity increase [16] -2.77% [at 15.8 µM] | activity change, negative = cytotoxicity [17] 11.1% [at 15.8 µM] | viability change, negative = cytotoxic [18] -5.43% [at 15.8 µM] | max response [19] 12.1%

Nc1cc([N+](=O)[O-])ccc1Cl
inactive: Potency [1] | Potency [2] | Potency [3] | Potency [4] | Potency [5] | Potency [6] | Potency [7] | Potency [20] | Potency [8] | Potency [9] | Potency [10] | activity change, positive = activation [11] 1.59% | Potency [12] | Potency [13] | Potency [14] | Potency [15] | Potency [16] | Potency [17] | Potency [18] | max response [19] 0.705%

Cn1ccnc1
inactive: Potency [1] | Potency [2] | Potency [3] | Potency [4] | Potency [5] | Potency [6] | Potency [7] | Potency [20] | Potency [9] | Potency [10] | activity change, positive = activation [11] 1.09% | Potency [12] | Potency [13] | Potency [14] | Potency [15] | Potency [16] | Potency [17] | Potency [18]

From PubChem BioAssay (Tox21)
